Where “and” joins values, the source holds several entries; their conditions need not be identical. Equal values may be shown once. In all, about 5,500 compounds went through this assay and about 2,000 (36%) were called active. Not shown: some 18% with an inconclusive outcome. Rule as the data show it: active = normalized growth mostly below about 0.91 (no sharp cut-off); inconclusive = no clear call, values can overlap the other calls; inactive = mostly above about 0.92. Some of the results follow.
Assay: chemical genetic growth profiling, strain panel (AID 1159580);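 also: tested at 20 µM; growth read once vehicle control cultures reached saturation at 30 °C; 1 = growth at the plate median or of vehicle wells; lower values mean less growth of the strain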
Settings: growth OD

Measured: normalized growth

NC(Cc1ccc(Cl)cc1)C(=O)O (centres undefined)
inactive: S. cerevisiae deletion strains, locus YJR075W, strain HOC1, stronger effect = lower value 0.999 and 1.06 | S. cerevisiae deletion strains, locus YKL009W, strain mrt4, stronger effect = lower value 1.03 | S. cerevisiae deletion strains, locus YKL068W, stronger effect = lower value 0.994 | S. cerevisiae deletion strains, locus YKL085W, strain MDH1 (second series), stronger effect = lower value 0.994 | S. cerevisiae deletion strains, locus YKL085W, strain MDH1, stronger effect = lower value 0.994 | S. cerevisiae deletion strains, locus YKL160W, strain elf1, stronger effect = lower value 0.996 | S. cerevisiae deletion strains, locus YKL190W, strain CNB1, stronger effect = lower value 0.991 | S. cerevisiae deletion strains, locus YKR001C, strain vps1, stronger effect = lower value 1.02 | S. cerevisiae deletion strains, locus YKR026C, strain gcn3, stronger effect = lower value 1 | S. cerevisiae deletion strains, locus YKR091W, strain srl3, stronger effect = lower value 0.993 | S. cerevisiae deletion strains, locus YLL001W, strain dnm1, stronger effect = lower value 0.984 | S. cerevisiae deletion strains, locus YLL026W, stronger effect = lower value 0.999 | S. cerevisiae deletion strains, locus YLL041C, strain sdh2, stronger effect = lower value 1 | S. cerevisiae deletion strains, locus YLR027C, strain aat2, stronger effect = lower value 0.999 | S. cerevisiae deletion strains, locus YLR039C, strain RIC1, stronger effect = lower value 0.994 | S. cerevisiae deletion strains, locus YLR058C, strain SHM2, stronger effect = lower value 0.981 | S. cerevisiae deletion strains, locus YLR102C, strain apc9, stronger effect = lower value 0.998 | S. cerevisiae deletion strains, locus YLR113W, strain HOG1, stronger effect = lower value 0.971 | S. cerevisiae deletion strains, locus YLR221C, strain rsa3, stronger effect = lower value 0.996 | S. cerevisiae deletion strains, locus YLR258W, strain gsy2, stronger effect = lower value 0.988 | S. cerevisiae deletion strains, locus YLR262C, strain YPT6 (second series), stronger effect = lower value 1.02 | S. cerevisiae deletion strains, locus YLR262C, strain YPT6, stronger effect = lower value 0.955 | S. cerevisiae deletion strains, locus YLR268W, strain sec22, stronger effect = lower value 1 | S. cerevisiae deletion strains, locus YLR320W, strain mms22, stronger effect = lower value 0.996 | S. cerevisiae deletion strains, locus YLR330W, strain CHS5, stronger effect = lower value 0.992 | S. cerevisiae deletion strains, locus YLR342W, strain FKS1 (second series), stronger effect = lower value 1.02 | S. cerevisiae deletion strains, locus YLR342W, strain FKS1, stronger effect = lower value 0.999 | S. cerevisiae deletion strains, locus YLR357W, strain rsc2, stronger effect = lower value 0.977 | S. cerevisiae deletion strains, locus YLR370C, strain arc18, stronger effect = lower value 1 | S. cerevisiae deletion strains, locus YLR371W, strain rom2, stronger effect = lower value 0.993 | S. cerevisiae deletion strains, locus YLR384C, strain iki3, stronger effect = lower value 0.986 | S. cerevisiae deletion strains, locus YLR418C, strain cdc73, stronger effect = lower value 1.04 | S. cerevisiae deletion strains, locus YML016C, strain PPZ1, stronger effect = lower value 0.986 | S. cerevisiae deletion strains, locus YML032C, strain rad52, stronger effect = lower value 0.983 | S. cerevisiae deletion strains, locus YML120C, strain ndi1, stronger effect = lower value 0.993 | S. cerevisiae deletion strains, locus YML124C, strain tub3, stronger effect = lower value 0.998 | S. cerevisiae deletion strains, locus YMR058W, strain fet3, stronger effect = lower value 1.02 | S. cerevisiae deletion strains, locus YMR078C, strain ctf18, stronger effect = lower value 0.992 | S. cerevisiae deletion strains, locus YMR125W, strain sto1, stronger effect = lower value 0.993 | S. cerevisiae deletion strains, locus YMR129W, stronger effect = lower value 0.995 | S. cerevisiae deletion strains, locus YMR205C, strain PFK2, stronger effect = lower value 0.991 | S. cerevisiae deletion strains, locus YMR223W, strain ubp8, stronger effect = lower value 1.01 | S. cerevisiae deletion strains, locus YMR231W, strain pep5, stronger effect = lower value 0.993 | S. cerevisiae deletion strains, locus YMR263W, strain SAP30, stronger effect = lower value 0.991 and 0.983 | S. cerevisiae deletion strains, locus YMR307W, strain GAS1, stronger effect = lower value 1.06 | S. cerevisiae deletion strains, locus YNL067W, strain RPL9B, stronger effect = lower value 0.986 | S. cerevisiae deletion strains, locus YNL071W, strain lat1, stronger effect = lower value 1 | S. cerevisiae deletion strains, locus YNL128W, strain TEP1, stronger effect = lower value 0.976 | S. cerevisiae deletion strains, locus YNL153C, strain GIM3, stronger effect = lower value 0.983 and 1.07 | S. cerevisiae deletion strains, locus YNL175C, strain NOP13, stronger effect = lower value 0.986 | S. cerevisiae deletion strains, locus YNL183C, strain NPR1, stronger effect = lower value 0.891 | S. cerevisiae deletion strains, locus YNL209W, strain ssb2, stronger effect = lower value 1 | S. cerevisiae deletion strains, locus YNL224C, strain SQS1, stronger effect = lower value 1.01 | S. cerevisiae deletion strains, locus YNL233W, strain BNI4, stronger effect = lower value 0.991 | S. cerevisiae deletion strains, locus YNL248C, strain rpa49, stronger effect = lower value 1.01 | S. cerevisiae deletion strains, locus YNL250W, strain rad50, stronger effect = lower value 0.988 | S. cerevisiae deletion strains, locus YNL271C, strain bni1, stronger effect = lower value 1 | S. cerevisiae deletion strains, locus YNL298W, strain CLA4, stronger effect = lower value 0.985 | S. cerevisiae deletion strains, locus YNL307C, strain MCK1, stronger effect = lower value 1.01 | S. cerevisiae deletion strains, locus YNL322C, strain KRE1 (second series), stronger effect = lower value 0.983 | S. cerevisiae deletion strains, locus YNL322C, strain KRE1, stronger effect = lower value 0.989 | S. cerevisiae deletion strains, locus YNR049C, strain mso1, stronger effect = lower value 1 | S. cerevisiae deletion strains, locus YNR052C, strain pop2, stronger effect = lower value 0.986 | S. cerevisiae deletion strains, locus YOL006C, strain TOP1, stronger effect = lower value 0.991 | S. cerevisiae deletion strains, locus YOL012C, strain htz1 1.95 | S. cerevisiae deletion strains, locus YOL147C, strain pex11, stronger effect = lower value 1.01 | S. cerevisiae deletion strains, locus YOR001W, strain rrp6, stronger effect = lower value 1 | S. cerevisiae deletion strains, locus YOR061W, strain CKA2, stronger effect = lower value 0.97 | S. cerevisiae deletion strains, locus YOR069W, strain VPS5, stronger effect = lower value 0.997 | S. cerevisiae deletion strains, locus YOR070C, strain gyp1, stronger effect = lower value 0.988 | S. cerevisiae deletion strains, locus YOR080W, strain dia2, stronger effect = lower value 0.992 | S. cerevisiae deletion strains, locus YOR083W, strain WHI5, stronger effect = lower value 1.02 | S. cerevisiae deletion strains, locus YOR106W, strain vam3, stronger effect = lower value 0.987 | S. cerevisiae deletion strains, locus YOR136W, strain idh2, stronger effect = lower value 0.995 | S. cerevisiae deletion strains, locus YOR144C, strain elg1, stronger effect = lower value 1 | S. cerevisiae deletion strains, locus YOR184W, strain ser1, stronger effect = lower value 1 | S. cerevisiae deletion strains, locus YOR231W, strain MKK1, stronger effect = lower value 0.991 | S. cerevisiae deletion strains, locus YOR265W, strain rbl2, stronger effect = lower value 0.986 | S. cerevisiae deletion strains, locus YOR270C, strain vph1, stronger effect = lower value 1.02 | S. cerevisiae deletion strains, locus YOR290C, strain snf2, stronger effect = lower value 0.965 | S. cerevisiae deletion strains, locus YOR316C, strain cot1, stronger effect = lower value 0.993 | S. cerevisiae deletion strains, locus YPL051W, strain arl3, stronger effect = lower value 0.992 | S. cerevisiae deletion strains, locus YPL055C, strain LGE1, stronger effect = lower value 0.976 | S. cerevisiae deletion strains, locus YPL078C, strain atp4, stronger effect = lower value 1 | S. cerevisiae deletion strains, locus YPL106C, strain sse1, stronger effect = lower value 0.97 | S. cerevisiae deletion strains, locus YPL240C, strain hsp82, stronger effect = lower value 1 | S. cerevisiae deletion strains, locus YPL241C, strain CIN2, stronger effect = lower value 0.995 and 1.01 | S. cerevisiae deletion strains, locus YPL256C, strain CLN2, stronger effect = lower value 0.969 | S. cerevisiae deletion strains, locus YPR119W, strain clb2, stronger effect = lower value 0.993 | S. cerevisiae deletion strains, locus YPR141C, strain kar3, stronger effect = lower value 0.992 | S. cerevisiae deletion strains, locus YPR163C, strain tif3, stronger effect = lower value 1 | S. cerevisiae deletion strains, locus YPR167C, strain met16, stronger effect = lower value 0.996 | S. cerevisiae deletion strains, strain wtn01, stronger effect = lower value 0.99 | S. cerevisiae strains, strain wild type, stronger effect = lower value 0.998

Reference: PubChem BioAssay AID1159580 (chemical genetic matrix, 2015)
